Compound activity from PubChem.
VDR inhibitor – Inhibitors of the vitamin D receptor (VDR): qHTS; VDR-SRC2-3 peptide fluorescence polarization, 2 h; Potency, µM, for inactives: max response, negative = inhibition, actives largely listed as inhibitors; 400,000 tested, 0.93% active
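VDR–SRC2-3 interaction, FP format. Cmpds 23 nl via pintool, brief spin, 2 h ambient incubation.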
TDP1 block – qHTS Assay for Inhibitors of Tyrosyl-DNA Phosphodiesterase (TDP1); Potency, µM (highest dose often 130 µM), without a hit: top-dose activity change, negative = inhibition, usual class: inhibitors; 350,000 tested, 0.28% active; recombinant TDP1, AlphaScreen DNA substrate cleavage; Tyrosyl-DNA phosphodiesterase 1 (Homo sapiens), Q9NUW8; note: nearly all actives have a fitted effect of over 40% in size
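Here, a 5' biotin and 3' phosphotyrosine-FITC DNA oligonucleotide reports Tdp1 activity: intact substrate bridges AlphaScreen beads, while cleavage leaves a 3' phosphate and drops signal. All incubations at room temperature.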
GCN5L2 inh – qHTS Assay for Inhibitors of GCN5L2; Potency, µM (highest dose often 58.9 µM), for inactives: at the top dose activity change, negative = inhibition, usual class: inhibitors; GCN5L2 HAT assay, ThioGlo1 CoA-SH fluorescence; 390,000 tested, 0.21% active
Target sequence (Q92830 whole entry, looked up): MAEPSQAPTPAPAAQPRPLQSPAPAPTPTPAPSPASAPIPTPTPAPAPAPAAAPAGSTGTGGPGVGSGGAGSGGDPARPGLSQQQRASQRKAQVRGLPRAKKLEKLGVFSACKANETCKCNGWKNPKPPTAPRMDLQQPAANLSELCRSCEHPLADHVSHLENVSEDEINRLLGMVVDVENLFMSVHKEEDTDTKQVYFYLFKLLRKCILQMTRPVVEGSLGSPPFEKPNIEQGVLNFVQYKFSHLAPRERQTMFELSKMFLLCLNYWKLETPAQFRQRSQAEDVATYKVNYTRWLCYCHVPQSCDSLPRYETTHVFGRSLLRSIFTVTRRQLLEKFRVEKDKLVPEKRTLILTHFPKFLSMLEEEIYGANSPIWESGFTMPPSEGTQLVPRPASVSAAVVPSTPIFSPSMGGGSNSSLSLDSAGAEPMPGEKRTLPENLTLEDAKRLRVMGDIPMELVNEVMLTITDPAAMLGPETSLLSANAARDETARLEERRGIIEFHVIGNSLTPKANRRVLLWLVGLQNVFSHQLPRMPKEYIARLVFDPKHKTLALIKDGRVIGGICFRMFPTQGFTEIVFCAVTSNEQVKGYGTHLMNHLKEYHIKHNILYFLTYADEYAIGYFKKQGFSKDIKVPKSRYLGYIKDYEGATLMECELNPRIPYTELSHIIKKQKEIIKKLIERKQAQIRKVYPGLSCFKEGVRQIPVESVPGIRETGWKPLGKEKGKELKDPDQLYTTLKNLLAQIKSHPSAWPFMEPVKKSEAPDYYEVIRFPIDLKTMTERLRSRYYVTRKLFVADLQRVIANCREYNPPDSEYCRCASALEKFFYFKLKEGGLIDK
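Preincubate 20nM GCN5L2 with compound 15 min, RT → add 50uM ThioGlo1 + 75uM H3(1-25) + 70uM acetyl-CoA → read fluorescence 0 and 20 min. Primary qHTS; fluorescent artifacts likely.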
PLK1 PBD block – qHTS for Inhibitors of PLK1-PDB (polo-like kinase 1 - polo-box domain): Primary Screen. Plk1 PBD binding of FITC phosphopeptide, fluorescence polarization. Potency, µM, for the others: max response, negative = inhibition, usual class: inhibitors. Serine/threonine-protein kinase PLK1 (Homo sapiens), P53350. 360,000 tested, 2.8% active; note: series mostly up to about 57 µM; nearly all actives have a fitted effect of over 65% in size
TDP1 cell CPT – qHTS for Inhibitors of human tyrosyl-DNA phosphodiesterase 1 (TDP1): qHTS in cells in presence of CPT. chicken DT40 Tdp1-/-;hTDP1 cells + 20 nM CPT, ATP luminescence, 48 h. Potency, µM (titrated, usually from 46.2 µM), for inactives: top-dose activity change, negative = growth inhibition, usual class: inhibitors. 420,000 tested, 12% active; note: nearly all actives have a fitted effect of over 55% in size
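Cell growth measured by CellTiter-Glo luminescence after a minimum 48 h, 37 C compound exposure with 20 nM CPT in Tdp1-knockout DT40 cells stably expressing hTDP1, seeded 400/well; qHTS titration format.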
TDP1 cell noCPT – qHTS for Inhibitors of human tyrosyl-DNA phosphodiesterase 1 (TDP1): qHTS in cells in absence of CPT | DT40 Tdp1-/- hTDP1 cells, no CPT, ATP luminescence, 48 h | Potency, µM (series often up to 46.2 µM), for inactives: at the top dose activity change, negative = growth inhibition, usual class: inhibitors | 420,000 tested, 15% active | AID 686978, 2013; note: nearly all actives have a fitted effect of over 55% in size
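No-CPT arm: Tdp1-/-;hTDP1 DT40 cells (400/well) plus compounds, incubated ≥48 hr at 37 °C. Readout CellTiter-Glo luminescence.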
Active calls of the source: *; ? = inconclusive; . = not tested or not shown; [ ] = dose if it differs, or a comment. Most compounds without a hit are left out; they make up all but 18% or so of the library. Calls come from the whole dose curve; as a rule, active = well fitted curve in the direction sought with a large enough effect; inconclusive = small, poorly fitted or top-dose-only effect, or another doubt; inactive = no such curve, though single readings can be large; an effect the other way counts as inactive or inconclusive. % is set by controls: 0 for no effect and ±100 for the full control effect; potency is the fitted concentration of half-maximal effect.

SMILES	VDR inhibitor	TDP1 block	GCN5L2 inh	PLK1 PBD block	TDP1 cell CPT	TDP1 cell noCPT
Cc1cc(C(=O)CSc2nnnn2-c2ccccc2)c(C)n1CC1CCCO1 (stereo not given)	-4.6%	-3.1%	-5.1%	-13.8%	-22.5%	?
COC(=O)C1=CN(c2c(C)cc(C)cc2C)C(N)=C(C#N)C1c1ccccc1 (stereo not given)	.	.	.	-6.2%	?	?
COC(=O)c1ccccc1NC(=O)CCC(=O)N1CCSc2ccccc21	7.4%	.	-12.4%	-8.8%	-7.5%	-21.1%
COc1ccccc1Cc1c(-c2ccc(C#N)cc2)nc2c3ccccc3ccn12	.	.	.	-2.7%	20.6µM*	20.6µM*
CCN(C)c1ccc(/C=N\n2nnnc2N)cc1	-6.7%	50.1µM*	-3.5%	2.0%	7.31µM*	5.8µM*
COc1ccc(-c2cc(NC=O)c3ncc(-c4cc(OC)c(OC)c(OC)c4)n3c2)cc1	.	.	.	-9.4%	0.146µM*	0.206µM*
COc1ccc(C(O)c2nc3ccccc3n2C(C)C)cc1 (stereo not given)	?	3.8%	-15.2%	23.8µM*	23.1µM*	16.4µM*
Oc1ccc(/C=N/N(Cc2ccccc2)c2ccccc2)c(O)c1O	2.3%	9.8%	?	?	25.9µM*	18.4µM*
COC(=O)C1=CN(c2ccc(C)cc2)C(N)=C(C#N)C1c1ccccc1F (stereo not given)	.	.	.	-15.1%	?	?
O=C(NCC12CC3CC(CC(C3)C1)C2)c1cc2nc(-c3ccc(F)cc3)cc(C(F)(F)F)n2n1	8.5%	9.3%	1.3%	.	4.0%	-11.9%
CCC(=O)Nc1ccc2c(c1)nc1n2CCN(CCOC)C1	-23.5%	.	-13.2%	-10.2%	-6.6%	-22.2%
Cc1ccc(-n2ncc3c2CC(C)(C)CC3NC(=O)CCc2ccncc2)cc1 (stereo not given)	-0.6%	22.4µM*	1.6%	4.5%	?	?
COc1ccc(OC)c(-c2csc(-c3c(N)c(C(=O)c4ccc(Cl)cc4)n4ccccc34)n2)c1	0.6%	-7.6%	-8.3%	.	7.3%	-12.7%
CC(=O)Nc1ccc(N2C(=O)c3cccc4c(O)ccc(c34)C2=O)cc1	-11.1%	.	-0.5%	4.74µM*	7.7%	5.2%
Cc1ccc(NC(=O)c2ccccc2NS(=O)(=O)c2ccc(Cl)s2)cc1S(=O)(=O)N1CCOCC1	-1.2%	2.7%	-7.0%	?	13µM*	11.6µM*
COc1ccc(-n2c(SCC(=O)C(C)(C)C)nc3c(sc(=S)n3-c3ccccc3)c2=O)c(OC)c1	31.6µM*	.	-7.0%	3.77µM*	13µM*	11.6µM*
O=C(CCC(=O)N1CCOc2ccc(Cl)cc21)NCCCN1CCN(c2ccccc2F)CC1	3.6%	.	-2.1%	1.9%	20.6µM*	18.4µM*
COc1ccc(OCC(O)CNC(C)c2ccccc2)cc1 (stereo not given)	-6.3%	.	-2.8%	-13.1%	?	?
O=C(Nc1cnn(Cc2ccccc2)c1)c1cc2nc(-c3ccco3)cc(C(F)(F)F)n2n1	8.8%	5.2%	0.8%	-3.5%	-20.6%	?
O=C(c1csnn1)N1CCC[C@@]2(CCN(c3ncccn3)C2)C1	5.0%	.	18.9%	.	6.4%	-8.3%
O=C(c1cnccn1)N1CCC2(CC1)CN(Cc1cc(C(F)(F)F)cc(C(F)(F)F)c1)C2	-19.4%	.	-5.4%	.	3.5%	-20.3%
COc1ccc(OCCOC(=O)CN2C(=O)NC3(CCCC3)C2=O)cc1	14.2%	.	-18.8%	-6.3%	?	-17.4%
O=C1c2cccc3c(O)ccc(c23)C(=O)N1c1ccc(Cl)cc1	37.9%	.	-3.3%	4.74µM*	?	-26.3%
Cc1ccn2c(C(=O)CSc3ccc(Cl)cc3)c(C)nc2c1	6.1%	0.0%	0.2%	0.2%	23.1µM*	20.6µM*
CC(NC(=O)/C(C#N)=C/c1ccc(Cl)c([N+](=O)[O-])c1)c1ccccc1 (stereo not given)	?	-2.3%	-8.7%	11.9µM*	3.66µM*	3.66µM*
CCOC(=O)C1=C(C)NC(C)=C(C(=O)OCC)C1C(=O)OCC(=O)N1c2ccccc2CC1C (stereo not given)	9.5%	8.0%	-1.3%[0.501 µM]	2.4%	?	18.4µM*
